Test results taken from PubChem BioAssay (EPA / NIEHS).
“And” between values parts separate entries of the source, which are not always exact repeats. Identical values can stand only once. The source made the active and inactive calls. Rule for the calls: active = hit-call score of the fitted dose curve at least 0.9, where 1 is the maximum; inactive = score below 0.9.

Tests used:
[1] = ATG_DR4_LXR_CIS: Attagene CIS-FACTORIAL HepG2 Assay for human Liver X Receptor (LXR), DR4 submotif (AID 2282929); settings: HepG2 Attagene DR4 cis-reporter, mRNA transcription; AC50: actives raise or lower the signal unless noted; outcome: actives raise or lower the signal unless noted
In short: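 The endpoint is DR4-element-driven reporter transcripts after 24 h chemical exposure of transfected HepG2 cells. These were measured via RT-PCR and capillary electrophoresis, and gain or loss of signal was fitted relative to DMSO controls.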

[2] = ATG_AP_1_CIS: Attagene CIS-FACTORIAL HepG2 Assay for human Activator Protein 1 (AP-1) (AID 2282931); settings: HepG2 Attagene cis-factorial AP-1 reporter mRNA; actives raise or lower the signal
In short: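 Readout is reporter transcript level from endogenous transcription factor activity, quantified by RT-PCR with fluorescent primer extension and capillary electrophoresis. Transiently transfected HepG2 cells, 24 h exposure. Curves fitted both directions versus DMSO.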

[3] = molecular target: Retinoic acid receptor alpha (Homo sapiens) (UniProt P10276); assay: ATG_DR5_RAR_CIS: Attagene CIS-FACTORIAL HepG2 Assay for human Retinoic Acid Receptor Alpha (RARE), DR5 submotif (AID 2282934); settings: HepG2 Attagene cis-factorial RARE DR5 reporter, mRNA; actives raise or lower the signal
Sequence of Retinoic acid receptor alpha (Homo sapiens) (P10276 whole entry, looked up): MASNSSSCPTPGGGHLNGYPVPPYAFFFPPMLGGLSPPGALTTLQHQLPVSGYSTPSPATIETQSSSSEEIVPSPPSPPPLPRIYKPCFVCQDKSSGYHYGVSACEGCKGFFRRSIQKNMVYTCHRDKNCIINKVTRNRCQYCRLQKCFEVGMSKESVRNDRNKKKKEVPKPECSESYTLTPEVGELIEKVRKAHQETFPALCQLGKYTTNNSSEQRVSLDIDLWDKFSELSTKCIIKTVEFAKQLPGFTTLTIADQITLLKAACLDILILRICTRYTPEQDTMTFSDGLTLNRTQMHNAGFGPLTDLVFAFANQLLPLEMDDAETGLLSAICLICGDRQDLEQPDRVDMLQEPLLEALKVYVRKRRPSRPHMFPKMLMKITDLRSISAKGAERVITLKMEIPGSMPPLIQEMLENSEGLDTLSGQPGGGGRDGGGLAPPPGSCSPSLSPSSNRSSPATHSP
In short: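 HepG2, transient cis-reporter transfection, 24 h exposure. mRNA readout: RT-PCR, FAM label, HpaI cut, capillary electrophoresis. DMSO baseline, gain/loss fitting.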

[4] = molecular target: Transcription factor E2F1 (Homo sapiens) (UniProt Q01094); assay: ATG_E2F_CIS: Attagene CIS-FACTORIAL HepG2 Assay for human E2F Transcription Factor 1 (AID 2282935); settings: HepG2 Attagene cis-reporter, E2F reporter RNA transcripts; actives raise or lower the signal
Sequence of Transcription factor E2F1 (Homo sapiens) (Q01094 whole entry, looked up): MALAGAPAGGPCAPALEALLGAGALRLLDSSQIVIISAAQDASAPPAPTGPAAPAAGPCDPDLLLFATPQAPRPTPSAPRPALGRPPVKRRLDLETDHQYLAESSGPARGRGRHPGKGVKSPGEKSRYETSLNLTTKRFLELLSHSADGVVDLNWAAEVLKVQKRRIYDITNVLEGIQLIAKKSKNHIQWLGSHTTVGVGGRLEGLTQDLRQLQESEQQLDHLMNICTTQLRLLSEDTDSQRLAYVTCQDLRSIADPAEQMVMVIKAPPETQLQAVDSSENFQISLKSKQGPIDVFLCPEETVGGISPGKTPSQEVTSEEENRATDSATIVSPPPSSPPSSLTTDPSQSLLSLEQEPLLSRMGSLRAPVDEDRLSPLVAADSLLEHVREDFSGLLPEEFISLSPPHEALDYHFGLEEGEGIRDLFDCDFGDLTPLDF
In short: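 Total RNA from 24 h-treated, reporter-transfected HepG2 cells undergoes DNase I treatment, oligo(dT) reverse transcription, PCR and 6-FAM primer extension before capillary electrophoresis.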

[5] = ATG_E_Box_CIS: Attagene CIS-FACTORIAL HepG2 Assay for human Enhancer Box (E-box) (AID 2282936); settings: HepG2 E-box cis-reporter transcription, actives raise or lower the signal
In short: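 DMSO served as negative control and baseline for bidirectional fitting. Human hepatoma HepG2 cells, transiently transfected with cis-reporter constructs, were dosed 24 h; reporter mRNA read by RT-PCR and capillary electrophoresis.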

[6] = ATG_M_61_CIS: Attagene CIS-FACTORIAL HepG2 Assay for M61 Transcription Factor (Internal Marker) (AID 2282937); settings: HepG2 Attagene CIS-FACTORIAL M61 internal marker reporter; actives raise or lower the signal
In short: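 Readout is reporter mRNA by RT-PCR, fluorescent primer extension and capillary electrophoresis, with gain or loss fitted relative to DMSO. Transfected HepG2 cells carrying endogenous-TF-driven cis reporters were exposed to chemicals for 24 hours.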

[7] = ATG_EGR_CIS: Attagene CIS-FACTORIAL HepG2 Assay for human Early Growth Response 1 (EGR1) (AID 2282938); settings: HepG2 Attagene CIS-FACTORIAL EGR reporter mRNA; actives raise or lower the signal
In short: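 After 24 h compound exposure, RNA from reporter-transfected HepG2 cells was reverse-transcribed, PCR-amplified, fluorescently labelled and resolved by capillary electrophoresis. EGR1 reporter transcript changes, up or down, were fitted against DMSO, reflecting endogenous transcription-factor activity.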

[8] = ATG_M_19_CIS: Attagene CIS-FACTORIAL HepG2 Assay for M19 Transcription Factor (Internal Marker) (AID 2282939); settings: HepG2 Attagene CIS-FACTORIAL M19 internal marker reporter; actives raise or lower the signal
In short: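 In this multiplexed cell assay, transiently transfected HepG2 reporter units report endogenous transcription-factor activity; after 24 hours of treatment, labelled reporter cDNA fragments are quantified by capillary electrophoresis and fitted bidirectionally against DMSO.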

[9] = ATG_ERE_CIS: Attagene CIS-FACTORIAL HepG2 Assay for Estrogen Response Element (ERE) (AID 2282940); settings: HepG2 ERE cis-reporter, Attagene RNA transcript; actives raise or lower the signal
In short: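 Measuring endogenous transcription factor output, the assay doses transfected HepG2 cells for 24 hours and quantifies reporter transcripts by fluorescent RT-PCR and capillary electrophoresis, with DMSO as baseline.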

[10] = ATG_Ets_CIS: Attagene CIS-FACTORIAL HepG2 Assay for human Erythroblast Transformation Specific (ETS) (AID 2282941); settings: HepG2 ETS cis-reporter transcription; AC50: actives raise or lower the signal unless noted; outcome: actives raise or lower the signal unless noted
In short: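 Human HepG2 hepatoma cells were transiently transfected with promoter-driven reporter constructs and treated for 24 hours. Reporter transcripts were quantified by RT-PCR with fluorescent primer extension; bidirectional curve fitting used DMSO as reference.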

[11] = molecular target: Hepatocyte nuclear factor 3-beta (Homo sapiens) (UniProt Q9Y261); assay: ATG_FoxA2_CIS: Attagene CIS-FACTORIAL HepG2 Assay for human Forkhead box A2 (FOXA2) (AID 2282942); settings: HepG2 cis-reporter transcription factor activity, 24 h; actives raise or lower the signal
Sequence of Hepatocyte nuclear factor 3-beta (Homo sapiens) (Q9Y261 whole entry, looked up): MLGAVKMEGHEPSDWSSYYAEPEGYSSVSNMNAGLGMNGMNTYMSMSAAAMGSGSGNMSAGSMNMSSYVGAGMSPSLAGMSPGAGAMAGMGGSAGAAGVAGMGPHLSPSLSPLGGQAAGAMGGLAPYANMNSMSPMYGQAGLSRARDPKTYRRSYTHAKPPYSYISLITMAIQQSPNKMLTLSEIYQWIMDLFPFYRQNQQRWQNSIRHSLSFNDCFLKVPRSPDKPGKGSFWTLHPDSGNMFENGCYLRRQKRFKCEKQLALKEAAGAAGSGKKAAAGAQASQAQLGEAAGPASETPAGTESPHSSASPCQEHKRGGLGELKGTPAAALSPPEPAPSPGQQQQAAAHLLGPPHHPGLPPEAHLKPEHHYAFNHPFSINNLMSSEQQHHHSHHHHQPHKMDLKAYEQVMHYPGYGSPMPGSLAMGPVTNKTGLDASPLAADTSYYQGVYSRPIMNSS
In short: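 Endogenous transcription factor activity is captured via cis-element-driven reporter transcripts in transfected HepG2. Total RNA taken at 24 h post-dosing; labelled RT-PCR products resolved by capillary electrophoresis. Gain or loss fitted versus DMSO.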

[12] = ATG_FoxO_CIS: Attagene CIS-FACTORIAL HepG2 Assay for human Forkhead box O (FoxO) (AID 2282943); settings: HepG2 Attagene cis-reporter, FoxO element, mRNA; actives raise or lower the signal
In short: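 Human hepatoma HepG2 cells carry transiently introduced reporter transcription units controlled by cis promoter elements. Chemical treatment lasted 24 h, and mRNA signal was compared with DMSO.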

[13] = ATG_GLI_CIS: Attagene CIS-FACTORIAL HepG2 Assay for human Zinc Finger Protein GLI1 (AID 2282945); settings: HepG2, Attagene cis-factorial reporter mRNA, GLI element; actives raise or lower the signal
In short: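 Bidirectional curve fits relative to DMSO, using reporter mRNA levels from RT-PCR plus capillary electrophoresis. Cells were HepG2 transiently carrying cis-regulated reporter constructs, harvested 24 h after dosing.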

[14] = molecular target: Bile acid receptor (Homo sapiens) (UniProt Q96RI1); assay: ATG_IR1_CIS: Attagene CIS-FACTORIAL HepG2 Assay for human Nuclear Receptor Subfamily 1 Group H Member 4 (NR1H4), IR1 submotif (AID 2282946); settings: IR1 reporter transcription, actives raise or lower the signal
Sequence of Bile acid receptor (Homo sapiens) (Q96RI1 whole entry, looked up, the tested form may be a part): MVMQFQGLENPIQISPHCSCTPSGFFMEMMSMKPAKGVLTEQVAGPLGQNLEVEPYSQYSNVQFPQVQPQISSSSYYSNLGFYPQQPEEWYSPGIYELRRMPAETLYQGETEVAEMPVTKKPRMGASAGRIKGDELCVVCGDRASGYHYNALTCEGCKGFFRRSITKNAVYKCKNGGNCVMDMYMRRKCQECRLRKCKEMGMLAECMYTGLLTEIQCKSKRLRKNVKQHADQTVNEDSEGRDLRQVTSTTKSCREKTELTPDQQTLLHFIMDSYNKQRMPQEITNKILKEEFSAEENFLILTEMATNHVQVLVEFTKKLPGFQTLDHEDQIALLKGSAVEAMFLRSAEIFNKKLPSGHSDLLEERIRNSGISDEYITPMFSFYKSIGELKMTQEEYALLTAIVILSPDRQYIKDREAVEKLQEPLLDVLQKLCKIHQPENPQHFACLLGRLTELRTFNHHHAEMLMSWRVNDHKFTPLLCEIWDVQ
In short: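 Cells (human HepG2) carry transiently transfected cis-promoter reporter transcription units. Compounds are incubated 24 h, total RNA is reverse-transcribed and amplified, and labelled fragments are resolved by capillary electrophoresis. Curves use DMSO as baseline.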

[15] = ATG_GRE_CIS: Attagene CIS-FACTORIAL HepG2 Assay for human Glucocorticoid Response Elements (GRE) (AID 2282947); settings: HepG2 GRE cis-reporter, Attagene multiplex mRNA; AC50: actives raise or lower the signal unless noted; outcome: actives raise or lower the signal unless noted
In short: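 Assay uses human hepatoma HepG2 cells transfected with cis-promoter reporter units, exposed 24 h. mRNA from reporters detected by RT-PCR plus capillary electrophoresis; DMSO serves as negative control and baseline.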

[16] = ATG_ISRE_CIS: Attagene CIS-FACTORIAL HepG2 Assay for human Interferon Regulatory Factor 1 (IRF1) binding to an Interferon-Stimulated Response Element (ISRE) (AID 2282948); settings: HepG2 ISRE cis-reporter (Attagene), mRNA transcription readout; actives raise or lower the signal
In short: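 Cell-based cis-reporter assay; HepG2; 24 h exposure; reporter mRNA by RT-PCR plus capillary electrophoresis fluorescence; activity in either direction scored relative to DMSO.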

[17] = ATG_BRE_CIS: Attagene CIS-FACTORIAL HepG2 Assay for human Bone Morphogenetic Protein (BMP) Response Element (BRE) (AID 2282933); settings: HepG2 BMP response element reporter, Attagene transcription factor profiling; actives raise or lower the signal
In short: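 After a 24 h chemical treatment, transiently transfected HepG2 cells were lysed for RNA; reporter transcripts were quantified by fluorescent RT-PCR and capillary electrophoresis, normalised to DMSO.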

[18] = ATG_GATA_CIS: Attagene CIS-FACTORIAL HepG2 Assay for human GATA Binding Protein (AID 2282944); settings: HepG2 GATA cis-element reporter, Attagene multiplex mRNA; actives raise or lower the signal
In short: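 Measures endogenous transcription factor-driven reporter mRNA in HepG2 cells transiently carrying cis-regulated constructs. 24 h dosing; RNA via oligo(dT) reverse transcription, PCR, HpaI digestion, capillary electrophoresis; fitted relative to DMSO.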

[19] = ATG_AP_2_CIS: Attagene CIS-FACTORIAL HepG2 Assay for human Activator Protein 2 (AP-2) (AID 2282932); settings: HepG2 AP-2 cis-reporter, Attagene transcription factor profiling; AC50: actives raise or lower the signal unless noted; outcome: actives raise or lower the signal unless noted
In short: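 Step one: transient transfection of HepG2 with reporter transcription units. Step two: 24 h chemical exposure. Step three: RNA extraction, RT-PCR, labelled fragment analysis by capillary electrophoresis; DMSO serves as baseline.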

## CCCCCCCCC1CCC(=O)O1 (stereo not given)
[1]
  outcome: inactive
[2]
  outcome: inactive
[3]
  outcome: inactive
[4]
  outcome: inactive
[5]
  outcome: inactive
[6]
  outcome: inactive
[7]
  outcome: inactive
[8]
  outcome: inactive
[9]
  outcome: inactive
[10]
  outcome: inactive
[11]
  outcome: inactive
[12]
  outcome: inactive
[13]
  outcome: inactive
[14]
  outcome: inactive
[15]
  outcome: inactive
[16]
  outcome: inactive

## O=c1cc(-c2ccccc2)oc2ccc3ccccc3c12
[1]
  outcome: inactive
[2]
  outcome: inactive
[17]
  outcome: inactive
[5]
  outcome: inactive
[6]
  outcome: inactive
[7]
  outcome: inactive
[8]
  outcome: inactive
[9]
  AC50: 1.19 µM (active) and 521 nM (active)
[10]
  outcome: inactive
[11]
  outcome: inactive
[12]
  outcome: inactive
[18]
  outcome: inactive
[13]
  outcome: inactive
[16]
  outcome: inactive

## CC(=O)Nc1ccc(O)cc1
[1]
  outcome: inactive
[2]
  outcome: inactive
[19]
  outcome: inactive
[17]
  outcome: inactive
[3]
  outcome: inactive
[4]
  outcome: inactive
[5]
  outcome: inactive
[6]
  outcome: inactive
[7]
  outcome: inactive
[8]
  outcome: inactive
[10]
  outcome: inactive
[11]
  outcome: inactive
[12]
  outcome: inactive
[18]
  outcome: inactive
[13]
  outcome: inactive
[16]
  outcome: inactive

## O=S(=O)(O)C(F)(F)C(F)(F)C(F)(F)C(F)(F)C(F)(F)C(F)(F)C(F)(F)C(F)(F)C(F)(F)C(F)(F)F
[1]
  AC50: 8.16 µM (active) and 10.2 µM (active)
[2]
  AC50: 22.4 µM (active) and 16.6 µM (active)
[19]
  outcome: inactive
[17]
  outcome: inactive
[3]
  outcome: inactive
[5]
  outcome: inactive
[6]
  outcome: inactive
[7]
  outcome: inactive
[9]
  outcome: inactive
[10]
  outcome: inactive
[11]
  outcome: inactive
[12]
  outcome: inactive
[13]
  outcome: inactive
[14]
  outcome: inactive
[15]
  outcome: inactive
[16]
  outcome: inactive

## CCCCc1ccc2ccccc2c1S(=O)(=O)O
[1]
  outcome: inactive
[2]
  outcome: inactive
[19]
  outcome: inactive
[17]
  outcome: inactive
[3]
  outcome: inactive
[5]
  outcome: inactive
[6]
  outcome: inactive
[7]
  outcome: inactive
[8]
  outcome: inactive
[9]
  outcome: inactive
[10]
  outcome: inactive
[11]
  outcome: inactive
[12]
  outcome: inactive
[18]
  outcome: inactive
[13]
  outcome: inactive
[14]
  outcome: inactive
[15]
  outcome: inactive
[16]
  outcome: inactive

## C=CC(=C)CC/C=C(\C)CCC=C(C)C
[1]
  outcome: inactive
[2]
  outcome: inactive
[19]
  outcome: inactive
[17]
  outcome: inactive
[5]
  outcome: inactive
[6]
  outcome: inactive
[7]
  outcome: inactive
[8]
  outcome: inactive
[9]
  outcome: inactive
[10]
  outcome: inactive
[11]
  outcome: inactive
[12]
  outcome: inactive
[13]
  outcome: inactive
[14]
  outcome: inactive
[16]
  outcome: inactive

## CCCCN(C)C
[1]
  outcome: inactive
[2]
  outcome: inactive
[19]
  outcome: inactive
[17]
  outcome: inactive
[3]
  outcome: inactive
[4]
  outcome: inactive
[5]
  outcome: inactive
[6]
  outcome: inactive
[7]
  outcome: inactive
[9]
  outcome: inactive
[10]
  outcome: inactive
[12]
  outcome: inactive
[18]
  outcome: inactive
[13]
  outcome: inactive
[14]
  outcome: inactive
[15]
  outcome: inactive
[16]
  outcome: inactive

## Cc1[nH]nc2c1N=C(c1ccccc1Cl)c1cc([N+](=O)[O-])ccc1N2
[1]
  AC50: 2.67 µM (active)
[2]
  AC50: 125 nM (active)
[19]
  AC50: 3120 nM (active)
[17]
  outcome: inactive
[3]
  outcome: inactive
[4]
  outcome: inactive
[5]
  outcome: inactive
[6]
  outcome: inactive
[7]
  outcome: inactive
[8]
  outcome: inactive
[10]
  outcome: inactive
[11]
  outcome: inactive
[12]
  outcome: inactive
[18]
  outcome: inactive
[13]
  outcome: inactive
[14]
  AC50: 2080 nM (active)
[15]
  outcome: inactive
[16]
  AC50: 2900 nM (active)
